Compound activity deposited in PubChem BioAssay by National Center for Advancing Translational Sciences (NCATS).
Lassa entry inh – inhibitors of Lassa virus binding or cell entry | Lassa virus pseudotype entry inhibition, cell reporter | Potency, µM (top dose mostly 37.9 µM), hits mostly inhibitors | actives 1.2% (n = 300,000) | AID 540256; calls by dose curve; tested in HEK293 cells; note: nearly all actives have a fitted effect of over 50% in size
HCV inhibitor – blocks hepatitis C virus | Huh7.5.1 HCVcc-Cre infection, luciferase reporter, 44 h | Potency, µM (series often up to 41.8 µM), most hits filed as inhibitors | actives 3.4% (n = 340,000); active = well fitted inhibition curve with a large enough effect; inconclusive = small, poorly fitted or top-dose-only effect, or another doubt; inactive = no such curve, though single readings can be large or run the other way
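Infectious HCV cell culture screen: compound-treated cells (1,000/well, pre-plated 4 h) are infected with HCVcc-Cre at roughly 0.5 moi and grown 44 h. Infection is quantified by luciferase signal after 15 min substrate incubation at room temperature.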
FMDV inh – antivirals against foot and mouth disease virus; FMDV antiviral cell-based qHTS; Potency, µM (series often up to 57.9 µM), usual class: inhibitors; actives 1.2% (n = 410,000); AID 1159524; calls by dose curve; tested in HEK293T cells; note: read-out not given here; nearly all actives have a fitted effect of over 45% in size
Marburg entry inh – blocks Marburg virus binding to or entry into cells; Marburg virus pseudotyped entry inhibition, cell reporter; Potency, µM (series often up to 37.8 µM), hits mostly inhibitors; actives 1.8% (n = 300,000); AID 540276; calls by dose curve; tested in HEK293 cells
Cycloheximide cs – affects cycloheximide protein synthesis inhibition readout, counter-screen | cell reporter, cycloheximide protein synthesis inhibition counterscreen | max response, % | actives 12% (n = 300,000); in the data active = max response mostly above about 13%, no sharp cut-off; inactive = mostly below about 14%; note: read at 38.3 µM for the half of the compounds with a filed dose
Shiga toxin inh – Shiga toxin inhibition. Vero cells, Shiga toxin protein synthesis inhibition reporter. inhibition, % at 38.7 µM. actives 9.2% (n = 290,000). AID 2315; in the data active = inhibition mostly above about 28%, no sharp cut-off; inactive = mostly below about 43%
Hits are given with their value; ! = not confirmed by another sample. Most compounds without a hit are left out; they make up all but 13% or so of the library.

For COc1ccccc1C=NNC(=O)c1ccccc1OCCOc1ccccc1 the results were Lassa entry inh inconclusive, HCV inhibitor inconclusive, FMDV inh inactive and Marburg entry inh inconclusive.
For C/C(=N\Nc1cc(C(F)(F)F)ccc1Cl)c1ccncc1 the results were HCV inhibitor 13µM, FMDV inh inactive, Marburg entry inh inactive, Cycloheximide cs inactive and Shiga toxin inh inactive.
Screening Cc1cccc(C)c1NC(=O)C1(NC(=O)C2CCC(=O)N2)CCCCC1 (centres undefined) returned Lassa entry inh inactive, HCV inhibitor inactive, FMDV inh inactive, Marburg entry inh inactive, Cycloheximide cs inactive and Shiga toxin inh inactive.
CN(C)c1ccc(N=Nc2ccccc2Br)cc1 was read as HCV inhibitor inconclusive, FMDV inh inactive, Cycloheximide cs 38.1 and Shiga toxin inh 37.0.
Screening Cc1ccc(-c2nnc(SCC(=O)Nc3ccccc3N3CCOCC3)o2)cc1 returned Lassa entry inh inactive, HCV inhibitor inactive, FMDV inh inactive, Marburg entry inh inactive, Cycloheximide cs inactive and Shiga toxin inh inactive.
`COc1ccc(S(=O)(=O)N2CCC(C(=O)N3CCC(C(N)=O)CC3)CC2)cc1Cl` gave Lassa entry inh inactive, HCV inhibitor inactive, FMDV inh inactive, Marburg entry inh inactive, Cycloheximide cs inactive and Shiga toxin inh inactive.
Screening C=CCSC(=S)NC1CCS(=O)(=O)C1 (centres undefined) returned Lassa entry inh inactive, HCV inhibitor inactive, FMDV inh 13µM, Marburg entry inh inconclusive, Cycloheximide cs inactive and Shiga toxin inh inactive.
For C(=N\Nc1nc2ccccc2s1)/c1ccco1 the results were Lassa entry inh inconclusive, HCV inhibitor inactive, Marburg entry inh inactive, Cycloheximide cs 44 and Shiga toxin inh 45.
O=C(CSc1cccc2cccnc12)N1CCCC1 was read as Lassa entry inh inconclusive, HCV inhibitor 0.71µM, FMDV inh inconclusive, Marburg entry inh inconclusive, Cycloheximide cs 42 and Shiga toxin inh 37.
`CCCCN1C(N)=NC[C@H]1Cc1ccc(O)cc1` gave HCV inhibitor inactive, FMDV inh inactive, Cycloheximide cs inactive and Shiga toxin inh inactive.
Screening CO/N=C(\c1nonc1N)N1CCN(c2ccc([N+](=O)[O-])cc2Cl)CC1 returned Lassa entry inh inactive, HCV inhibitor inactive, FMDV inh inconclusive, Marburg entry inh inconclusive, Cycloheximide cs inactive and Shiga toxin inh inactive.
`c1ccc(CN2C3=NCCCN3c3ccccc32)cc1` gave Lassa entry inh inactive, HCV inhibitor inconclusive, FMDV inh inactive, Marburg entry inh inconclusive, Cycloheximide cs inactive and Shiga toxin inh inactive.
`CC(C)CNC(=O)/C=C/c1cccs1` gave Lassa entry inh inactive, HCV inhibitor inactive, FMDV inh inactive, Marburg entry inh inactive, Cycloheximide cs 19 and Shiga toxin inh inactive.
CCOC(=O)C1(C(=O)OCC)COC(=O)C1CN1Cc2cc3ccccc3nc2C1 (centres undefined) was read as FMDV inh 28.2µM.
For CCCC(=O)Nc1ccc(Sc2ccc([N+](=O)[O-])cc2)cc1 the results were Lassa entry inh 10µM, HCV inhibitor inconclusive, FMDV inh inconclusive, Marburg entry inh 20µM, Cycloheximide cs inactive and Shiga toxin inh inactive.
Screening CN(C)CC[C@H](c1ccc(Cl)cc1)c1ccccn1 returned Marburg entry inh 5.62µM!.
O=C(Nc1cc(Cl)ccc1-n1cncn1)c1ccc(F)c(S(=O)(=O)N2CCOCC2)c1 was read as Lassa entry inh inactive, HCV inhibitor inconclusive, FMDV inh inactive and Marburg entry inh inconclusive.
c1ccc(COc2ccc(CNCc3cccs3)cc2)cc1 was read as Lassa entry inh inactive, HCV inhibitor inactive, FMDV inh inactive, Marburg entry inh inconclusive, Cycloheximide cs 25 and Shiga toxin inh 56.
Screening CC(=O)C(Cl)C(=O)Nc1ccccc1 (centres undefined) returned Lassa entry inh inactive, HCV inhibitor inactive, FMDV inh inactive, Marburg entry inh inconclusive, Cycloheximide cs inactive and Shiga toxin inh inactive.
Screening CCOC(=O)NC(=O)COC(=O)c1ccc(O)cc1 returned Lassa entry inh inconclusive, HCV inhibitor inactive, FMDV inh inactive, Marburg entry inh inactive, Cycloheximide cs inactive and Shiga toxin inh inactive.
`CN(CC(=O)Nc1ccccc1Cl)C(=O)COC(=O)/C=C/c1cccc(C(F)(F)F)c1` gave HCV inhibitor inactive and FMDV inh inactive.
For O=[N+]([O-])c1ccc(-c2ccc(S(=O)(=O)NCCN3CCCC3)cc2)cc1 the results were Lassa entry inh inconclusive, HCV inhibitor 10µM, FMDV inh inactive, Marburg entry inh 18µM, Cycloheximide cs inactive and Shiga toxin inh inactive.
For c1ccc(-c2cc(-c3cc(-c4ccccc4)on3)no2)cc1 the results were FMDV inh inactive.
Screening O=c1cc(CNc2ccc(Br)cc2)nc2sccn12 returned Lassa entry inh inactive, HCV inhibitor inactive, FMDV inh inactive, Marburg entry inh inconclusive, Cycloheximide cs 28 and Shiga toxin inh 56.
`Cc1ccc(N(CC(=O)N2CCCCC2)S(=O)(=O)c2ccc(C)cc2)cc1` gave Lassa entry inh inconclusive, HCV inhibitor inactive, FMDV inh inactive, Marburg entry inh inactive, Cycloheximide cs inactive and Shiga toxin inh inactive.
For CCCCN1C(=S)NC[C@@H]1Cc1cccc2ccccc12 the results were HCV inhibitor inactive, FMDV inh inactive, Cycloheximide cs 18.0 and Shiga toxin inh 59.5.
For COc1cccc2c1C(=O)c1c(O)c3c(c(O)c1C2=O)C[C@@](O)(C(=O)CO)C[C@@H]3O[C@H]1C[C@H](N)[C@H](OC2CCCCO2)[C@H](C)O1 (some centres undefined) the results were Lassa entry inh 1.12µM and Marburg entry inh 1.25µM.
CCOC(=O)c1c(C)[nH]c(CCC(=O)NCc2cccc(OC)c2)c1C was read as Lassa entry inh inactive and FMDV inh inactive.
O=C(Nc1nccs1)c1ccc(CSc2nnnn2-c2ccccc2)cc1 was read as Lassa entry inh inactive, HCV inhibitor inconclusive, FMDV inh inactive, Marburg entry inh inconclusive, Cycloheximide cs 44 and Shiga toxin inh inactive.
Screening COc1ccc2nc3oc(C(=O)N4CC(C)CC(C)C4)cc3cc2c1 (centres undefined) returned HCV inhibitor inactive, FMDV inh inactive, Cycloheximide cs inactive and Shiga toxin inh 56.
For Cc1ccc2c(CN3CCCCC3)cc(=O)oc2c1 the results were Lassa entry inh inactive, HCV inhibitor inactive, FMDV inh inactive, Marburg entry inh inactive, Cycloheximide cs 21 and Shiga toxin inh 28.
COCCN1C(=O)c2oc3ccc(C)cc3c(=O)c2C12C(=O)N(C)c1ccccc12 (centres undefined) was read as Lassa entry inh inactive, FMDV inh inactive and Marburg entry inh inactive.
For c1ccc(CCn2nnnc2C(c2cccnc2)N2CCN(c3nc4ccccc4s3)CC2)cc1 (centres undefined) the results were Lassa entry inh inconclusive, HCV inhibitor 25µM, Marburg entry inh inconclusive, Cycloheximide cs inactive and Shiga toxin inh inactive.
O=C1CCCC(O)=C1N=Nc1cccc(C(=O)O)c1 was read as Lassa entry inh inconclusive, HCV inhibitor inactive, FMDV inh inactive, Marburg entry inh inconclusive, Cycloheximide cs 17 and Shiga toxin inh inactive.
